Here are results for 23 compounds from PubChem BioAssay (NCATS).

Values joined by “and” are separate entries in the source; they are usually repeats but may differ in a detail not shown here. Equal values may be shown once. A number with no mark means an inactive call. Inconclusive results are not listed. Active and inactive are the calls of the source. The call rests on the fitted dose curve; in most records, active means well fitted curve in the direction sought with a large enough effect; inconclusive means small, poorly fitted or top-dose-only effect, or another doubt; inactive means no such curve, though single readings can be large; an effect the other way counts as inactive or inconclusive.

Assay [1] is described as follows: Primary qHTS for inhibitors of nuclear receptor binding SET domain protein 2 (NSD2) in an RCH-ACV wild type WT cells (2C) (AID 1645877). Further: nearly all actives have a fitted effect of over 70% in size. Further: potency means the concentration at half of the fitted maximal effect. In general terms: In qHTS, concentration-response curves come from the screen itself.
The target in assay [2] is Glutathione peroxidase 1 (Homo sapiens) (UniProt P07203). The experiment in a line: Primary qHTS Assay for Inhibitors of Recombinant Selenoprotein Glutathione Peroxidase 1 (GPX1) (AID 1845191). Further: nearly all actives have a fitted effect of over 65% in size. On activity, negative = inhibition: on the % scale 0 is the no-effect control and ±100 the full control effect. The procedure, abridged: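 Recombinant GPX1 (10 nM final) was preincubated with compound for 30 min at room temperature, then reacted with 1 mM GSH, 0.5 mM CHP, 0.5 mM NADPH and 100 nM glutathione reductase; NADPH fluorescence (340/450 nm) was read at 0 and 15 min.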
Glutathione peroxidase 1 (Homo sapiens), sequence (P07203 whole entry, looked up): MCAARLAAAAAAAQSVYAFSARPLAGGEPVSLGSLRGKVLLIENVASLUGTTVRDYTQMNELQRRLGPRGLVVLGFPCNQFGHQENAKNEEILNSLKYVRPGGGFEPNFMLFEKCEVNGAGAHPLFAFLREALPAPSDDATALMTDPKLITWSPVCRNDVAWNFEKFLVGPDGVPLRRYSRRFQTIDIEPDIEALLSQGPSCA

Assay [3] has as its target Phospholipid hydroperoxide glutathione peroxidase GPX4 (Homo sapiens) (UniProt P36969). Description: Primary qHTS Assay for Inhibitors of Recombinant Selenoprotein Glutathione Peroxidase 4 (GPX4) (AID 1845192). Further: nearly all actives have a fitted effect of over 65% in size. On activity change, negative = inhibition: series mostly up to about 50 µM; on the % scale 0 is the no-effect control and ±100 the full control effect. In short, it runs like this:
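GR-coupled readout: 100 nM GR, 1 mM GSH, 0.5 mM NADPH; NADPH fluorescence (ex 340/em 450 nm) read at t=0 and after 15 min RT. GPX4 200 nM, preincubated 30 min with compound; substrate 0.5 mM CHP.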

Assay [4] addresses Luciferin 4-monooxygenase (Photinus pyralis) (UniProt P08659). The experiment in a line: Primary firefly luciferase (FLuc) qHTS assay for identification of artifact compounds. (AID 1845220). Further: nearly all actives have a fitted effect of over 60% in size. Further: potency means the concentration at half of the fitted maximal effect.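 On activity change, negative = inhibition: series mostly up to about 54 µM; plate controls were DMSO vehicle for no effect and no enzyme for full effect.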 The procedure, abridged: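 Reaction readout was CCD-imaged luminescence, taken 5 min after adding 10 nM purified firefly enzyme to compound-treated wells holding 10 uM luciferin and ATP in pH 7.6 buffer.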

The subject of assay [5] is Nanoluciferase (engineered Oplophorus gracilirostris luciferase). The experiment in a line: Primary Nanoluciferase (NLuc) qHTS assay for identification of artifact compounds. (AID 1845222).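 Further: NLuc secreted into diluted conditioned medium of S16 cells; series mostly up to about 54 µM; 0% = DMSO and -100% = no enzyme.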 In short, it runs like this: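 Concentration-response data were obtained by luminescence after 5 min with Nano-Glo substrate at 1:100. The enzyme was diluted S16 NLuc-expressing cell medium, preincubated with compound for 15 min at RT. Curves were fitted with a 4-parameter Hill model.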

Assay [6] in a line: Primary redox qHTS assay for identification of artifact compounds. (AID 1845223).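 Further: 0% = DMSO and 100% = reference compound.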 The procedure, abridged: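 Amplex Red (25 uM) and HRP (250 mU/mL) in HBSS, with compounds for 15 min, then 250 uM DTT for 30 min, room temperature, dark. Fluorescence 525/598 nm read; normalized to DMSO and 10 uM DA3003; Hill fit.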

Phospholipid hydroperoxide glutathione peroxidase GPX4 (Homo sapiens), sequence (P36969 whole entry, looked up): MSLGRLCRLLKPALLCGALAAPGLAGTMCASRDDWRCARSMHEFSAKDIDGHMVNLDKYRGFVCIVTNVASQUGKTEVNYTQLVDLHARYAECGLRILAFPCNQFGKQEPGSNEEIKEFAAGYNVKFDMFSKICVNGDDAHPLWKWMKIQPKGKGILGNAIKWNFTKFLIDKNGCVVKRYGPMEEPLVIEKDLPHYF

On to `CC(O)/C=C/C1(O)C2(C)COC1(C)CC(O)C2` (stereo not given), for which the Potency entry in assay [1], in assay [2], in assay [3], in assay [4], in assay [5] and in assay [6] was “inactive” in each case.

Consider `COC(=O)[C@@H](O)[C@H]1[C@@]2(C)CC3(O)[C@@H](C(=O)[C@H]2O)[C@]24O[C@]25CC(=O)O[C@@H](c2ccoc2)[C@]5(C)CCC4[C@]13C` (stereo not given in full), for which the Potency result in assay [1], in assay [2], in assay [3], in assay [4], in assay [5] and in assay [6] was “inactive” each time.

As to `COc1ccc(/C=C/C(=O)O[C@H]2[C@H](O[C@H]3[C@@H]4C=CO[C@@H](O[C@@H]5O[C@H](CO)[C@@H](O)[C@H](O)[C@H]5O)[C@@H]4[C@@]4(CO)O[C@@H]34)O[C@@H](C)[C@H](O)[C@H]2OC(C)=O)cc1`, the Potency entry in assay [1], in assay [2], in assay [3], in assay [4] and in assay [5] was “inactive” throughout.

On to `C=C1CCC2C(C)(C(=O)O)CCCC2(C)C1CC/C(=C\CO)CO` (stereo not given), for which the Potency entry in assay [1], in assay [2], in assay [3], in assay [4], in assay [5] and in assay [6] was “inactive” each time.

Consider `Cc1ccc(C(=O)N(CCCN)C(c2oc3cc(Cl)ccc3c(=O)c2Cc2ccccc2)C(C)C)cc1` (stereo not given), for which the Potency result in assay [1], in assay [2], in assay [3], in assay [4] and in assay [5] was “inactive” in each case.

For the compound `CCCCNc1ncc2c(-c3ccc(CN4CCN(C)CC4)cc3)cn(C3CCC(O)CC3)c2n1` (stereo not given), the Potency in assay [1] was 205 nM (active) and 332 nM (active) and 662 nM (active). The Potency result in assay [2], in assay [3], in assay [4] and in assay [5] was “inactive” each time.

Regarding `CC1=C(C(=O)O[C@@H]2O[C@H](COC3OCC(O)C(O)C3O)[C@@H](O)[C@H](O)[C@H]2O)C(C)(C)CCC1` (stereo not given in full), the Potency entry in assay [1], in assay [2], in assay [3], in assay [4] and in assay [5] was “inactive” in each case.

Regarding `OC[C@H]1O[C@@H](OCCc2ccccc2)[C@H](O[C@@H]2OC[C@](O)(CO)[C@H]2O)[C@@H](O)[C@@H]1O`, the Potency result in assay [1], in assay [2], in assay [3], in assay [4], in assay [5] and in assay [6] was “inactive” throughout.

For the compound `CC(=O)CC1CCC(C(C)C(=O)OCC(O)CO)O1` (stereo not given), the Potency entry in assay [1], in assay [2], in assay [3], in assay [4] and in assay [5] was “inactive” each time.

For the compound `CO[C@H]1/C=C\O[C@@]2(C)Oc3c(C)c(O)c4c(O)c(c5c(nc6cc(C)ccn65)c4c3C2=O)NC(=O)/C(C)=C\C=C/[C@H](C)[C@H](O)[C@@H](C)[C@@H](O)[C@@H](C)[C@H](OC(C)=O)[C@@H]1C`, in assay [1], the Potency was 10.3 µM (active). Moreover, the Potency result in assay [2], in assay [3], in assay [4] and in assay [5] was “inactive” each time.

In the case of `Cc1cc(C(N)=O)ccc1-n1c(CCC(=O)O)ccc1-c1ccc(-n2ccnc2)cc1`, the Potency entry in assay [1], in assay [2], in assay [3], in assay [4], in assay [5] and in assay [6] was “inactive” each time.

Regarding `C=C1C(OC2OCC(O)C(O)C2O)CC2C(C)(C)C(O)CCC2(C)C1CC/C(C)=C\CO` (stereo not given), in assay [1], the Potency was 8.93 µM (active). Moreover, the Potency result in assay [2], in assay [3], in assay [4] and in assay [5] was “inactive” throughout.

`CC(C)=CCC/C(C)=C/Cc1ccc(O)c(C2OC(=O)c3cc(C(=O)O)cc(O)c32)c1O` (stereo not given): the Potency result in assay [1], in assay [2], in assay [3], in assay [4] and in assay [5] was “inactive” throughout.

As for `CC(C)(O)CC(CO)NC(=O)CC(O)CC(=O)Cc1ccccc1` (stereo not given), the Potency entry in assay [1], in assay [2], in assay [3], in assay [4], in assay [5] and in assay [6] was “inactive” in each case.

Take `COc1ccc(/C=C\C(=O)O)c(O[C@@H]2O[C@H](CO)[C@@H](O)[C@H](O)[C@H]2O)c1`: the Potency result in assay [1], in assay [2], in assay [3], in assay [4], in assay [5] and in assay [6] was “inactive” in each case.

As for `C=C1CN(Cc2ccc(C(=O)Nc3ccccc3N)cc2)C(=O)c2ccccc21`, the Potency in assay [1] is 0.23 µM (active). Also, the Potency result in assay [2], in assay [3], in assay [4] and in assay [5] was “inactive” each time.

As for `CN1c2ccccc2C(=O)N2CCC3c4ccccc4NC3C21` (stereo not given), the Potency was 2.01 µM (active) in assay [1] and 10.5 µM (active) in assay [4]. The Potency result in assay [2], in assay [3], in assay [5] and in assay [6] was “inactive” each time.

Turning to `C=C1C(O)C[C@@H]2C(C(=O)O)=CO[C@@H](O[C@@H]3O[C@H](CO)[C@@H](O)[C@H](O)[C@H]3OC(=O)c3ccc(O)cc3)[C@H]12` (stereo not given in full), the Potency result in assay [1], in assay [2], in assay [3], in assay [4], in assay [5] and in assay [6] was “inactive” each time.

With `CC(CO)C1CCC2(C)CC3C(CO)CC(O)C3C(C)(O)C/C=C/12` (stereo not given), the Potency entry in assay [1], in assay [2], in assay [3], in assay [4] and in assay [5] was “inactive” throughout.

As for `C/C=C/C(O)C1OC(=O)CC1Nc1ccc(C(=O)O)cc1` (stereo not given), the Potency result in assay [1], in assay [2], in assay [3], in assay [4] and in assay [5] was “inactive” each time.

Consider `C[C@@H]1[C@H]2[C@H](O[C@@H]3O[C@H](CO)[C@@H](O)[C@H](O)[C@H]3O)OC=C(C(=O)O)[C@H]2C[C@@H]1O`, for which the Potency entry in assay [1], in assay [2], in assay [3], in assay [4], in assay [5] and in assay [6] was “inactive” throughout.

Take `C[C@@H]1O[C@@H](O[C@H]2[C@H](O)[C@@H](O)[C@H](O[C@H]3[C@H](O[C@H]4CC[C@@]5(C)C(=CC[C@@H]6C5CC[C@]5(C)[C@@H]7[C@H](C[C@@H]65)O[C@]5(CC[C@@](C)(CO[C@@H]6O[C@H](CO)[C@@H](O)[C@H](O)[C@H]6O)O5)[C@H]7C)C4)O[C@H](CO)[C@@H](O)[C@@H]3O)O[C@@H]2CO)[C@H](O)[C@H](O)[C@H]1O` (stereo not given in full): the Potency in assay [1] is 2.18 µM (active). The Potency result in assay [2] and in assay [3] was “inactive” in each case. For the same compound, in assay [4], the activity change, negative = inhibition was -0.0839% [at 11.6 µM]. For the same compound, the activity, negative = inhibition in assay [5] was 1.75% [at 11.6 µM].

For `C/C=C/C1=CC2=C(CO1)C(=O)C(C)(O)C(OC(=O)c1c(C)cc(OC)cc1O)C2` (stereo not given), the Potency in assay [1] is 4.5 µM (active). For the same compound, the Potency entry in assay [2], in assay [3], in assay [4] and in assay [5] was “inactive” throughout.
